Measurements as given in PubChem BioAssay (NCI).
About 79,000 compounds went through this panel and 15% of them were active in at least one assay; those are over-represented in the sample as a whole. Values without a mark were called inactive. Activity calls are given as the source filed them. Cut-off read from the data, not from the text of the source: active = growth inhibition above about 70%; inactive = the rest.

Legend:
[1] = NCI Yeast Anticancer Drug Screen. Data for the mec2-1 strain (AID 157); conditions: S. cerevisiae mec2-1 strain, active compounds read high
Procedure, shortened: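 Mutant yeast (mec2-1) grown with compound; growth inhibition relative to vehicle control reported.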

[2] = NCI Yeast Anticancer Drug Screen. Data for the cln2 rad14 strain (AID 165);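 note: 0% = growth equal to vehicle treated cultures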; conditions: S. cerevisiae cln2 rad14 strain, active compounds read high
Procedure, shortened: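 Readout is yeast growth inhibition versus vehicle-treated controls, using a strain with cln2 and rad14 alterations exposed to compound.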

[3] = NCI Yeast Anticancer Drug Screen. Data for the bub3 strain (AID 167); conditions: S. cerevisiae bub3 mutant strain, active compounds read high
Procedure, shortened: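 Screening used yeast with an engineered genetic alteration affecting cell cycle control. Compound-exposed cultures were compared with vehicle cultures, and reduced growth was taken as inhibition.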

[4] = NCI Yeast Anticancer Drug Screen. Data for the rad50 strain (AID 155);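 note: 0% = growth of vehicle-only cultures of the same strain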; conditions: S. cerevisiae rad50 strain growth inhibition; at 50.0 µM; active compounds read high
Procedure, shortened: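 Relative growth inhibition (compound vs vehicle) was measured in yeast with a defined repair-gene alteration.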

[5] = NCI Yeast Anticancer Drug Screen. Data for the sgs1 mgt1 strain (AID 161);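 note: 0% = growth of cultures given vehicle only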; conditions: S. cerevisiae sgs1 mgt1 strain, active compounds read high
Procedure, shortened: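 This yeast growth screen uses a strain with defined DNA-repair lesions; compound-treated growth is compared with vehicle-treated growth.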

[6] = NCI Yeast Anticancer Drug Screen. Data for the mlh1 rad18 strain (AID 175); conditions: S. cerevisiae mlh1 rad18 strain growth inhibition, active compounds read high
Procedure, shortened: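 Genetically defined yeast (DNA repair-deficient) exposed to compounds; growth inhibition determined relative to vehicle.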

[7] = at 5.0 µM (retest, dose inferred, filed as 0.5)
[8] = at 50.0 µM (retest, dose inferred, filed as 5.0)

SMILES | growth inhibition [1, 7] | growth inhibition [2, 7] | growth inhibition [3, 7] | growth inhibition [4] [%] | growth inhibition ([1]; at 50.0 µM) | growth inhibition ([5]; at 50.0 µM) | growth inhibition ([3]; at 50.0 µM) | growth inhibition ([6]; at 50.0 µM) | growth inhibition ([2]; at 50.0 µM) | growth inhibition [1, 8] | growth inhibition [5, 7] | growth inhibition [5, 8] | growth inhibition [2, 8] | growth inhibition [3, 8] | growth inhibition [6, 7] | growth inhibition [6, 8]
c1cc[c]([Sn]([c]2ccccc2)[c]2ccccc2)cc1.c1cc[c]([Sn]([c]2ccccc2)[c]2ccccc2)cc1 | 51% | 9% | 54% | – | – | – | – | – | – | – | – | – | – | – | – | –
CS(=O)(=O)OC1C2CC(C1OS(C)(=O)=O)C(c1ccccc1)C2C(=O)O (stereo not given) | – | – | – | 25 | 21% | 31.4% | -1.85% | 34.2% | – | – | – | – | – | – | – | –
CC(=O)c1ccc([As](=O)(O)O)cc1 | – | – | – | -10.3 | – | -13.4% | -29.1% | -30.8% | -21.4% | – | – | – | – | – | – | –
CCN(CCCl)c1cc(CN(C)C)cc(NC(=O)c2cc(C(=O)Nc3cc(CN(C)C)cc(N(CC)CCCl)c3)n(C)n2)c1 | – | – | – | – | -10.3% | 27.9% | -3.3% | 3.05% | 20% | – | – | – | – | – | – | –
O=[N+]([O-])/C=C\C(Cl)(Cl)Cl | 72% (active) | 82% (active) | 92% (active) | – | 92.7% (active) | 92.2% (active) | 90.5% (active) | 91.3% (active) | 91.5% (active) | 99% (active) | 73% (active) | 99% (active) | 99% (active) | 99% (active) | 74% (active) | 99% (active)
CCOP(=O)(OCC)OCC | – | – | – | – | -12.8% | 19% | -1.15% | 21.7% | -11.8% | – | – | – | – | – | – | –
COC(=O)C1=C(C(=O)OC)C2(C)OC1c1ccccc12 (stereo not given) | 4% | 0% | 7% | – | 98.1% (active) | 98% (active) | 97% (active) | 98.3% (active) | 93.6% (active) | 95% (active) | 4% | 96% (active) | 92% (active) | 98% (active) | 14% | 95% (active)
CCC1(c2ccccc2)C(=O)N(CCCl)C(=O)N(CCCl)C1=O | – | – | – | – | 15.8% | 4.35% | 12.2% | 17.4% | -21.7% | – | – | – | – | – | – | –
CC(=O)O.[RuH].c1ccc([PH+](c2ccccc2)c2ccccc2)cc1.c1ccc([PH+](c2ccccc2)c2ccccc2)cc1.c1ccc([PH+](c2ccccc2)c2ccccc2)cc1 | -15% | -9% | 35% | – | 70.9% (active) | 72.5% (active) | 72.5% (active) | 66.5% | 75% (active) | 90% (active) | -5% | 68% | 91% (active) | 89% (active) | -20% | 89% (active)
NCCN1CC2CCC(CC2)C1 | – | – | – | – | -48.3% | -27.1% | -3.55% | -11.7% | -5.75% | – | – | – | – | – | – | –
CCCC[As](CCCC)SC1OC(COC(C)=O)C(OC(C)=O)C(OC(C)=O)C1OC(C)=O (stereo not given) | – | – | – | – | 98.7% (active) | 98.8% (active) | 98.5% (active) | 98.1% (active) | 96.9% (active) | – | – | – | – | – | – | –
COc1ccc(O)c(/C=C/[N+](=O)[O-])c1 | -1% | 5% | 41% | – | 98.8% (active) | 99.1% (active) | 99.3% (active) | 98.9% (active) | 99.2% (active) | 99% (active) | 20% | 99% (active) | 98% (active) | 99% (active) | 21% | 99% (active)
COc1cc(CC(C)N)ccc1O (stereo not given) | – | – | – | 7.9 | -9.4% | -14.2% | 21.6% | -18.4% | – | – | – | – | – | – | – | –
O=C(OCCOCCOC(=O)C(Cl)(Cl)Cl)C(Cl)(Cl)Cl | – | – | – | -47 | – | -29.4% | -46.6% | 7.95% | 39.2% | – | – | – | – | – | – | –
COc1cc([N+](=O)[O-])c2ncccc2c1[N+](=O)[O-] | -5% | -5% | -11% | – | 52.4% | 74.5% (active) | 39.4% | – | 53.6% | 13% | -2% | 26% | -9% | 12% | – | –
